Compounds without any hit were thinned out: in the full panel of roughly 83,000, 20% have a hit.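 Results are percent growth after 48 hours of single-concentration exposure. 100 means growth as in untreated cells, lower positive values show inhibition; negative values down to -100 show cell death.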 A number with no mark means an inactive call. Activity calls are given as the source filed them. The calls were made as follows: active = growth percent below 10; inactive = the rest.
tested on: MDA-MB-468 breast; assay: NCI-60 one-dose screen, 48 h (100 = growth as untreated, 0 = no growth, -100 = all killed); details: 10 µM

**Q.** O=S(=O)(Nc1ncccn1)c1ccc(-n2c(-c3ccccc3)nc(-c3ccccc3)c2-c2ccccc2)cc1 was tested. Which growth did it give?
**A.** 85.7%

**Q.** COc1ccc(-c2cc(-c3cc(C(=O)c4ccccc4)n4ccc(C)cc34)nc(N)c2C#N)cc1 was tested. Which growth did it give?
**A.** 48.6%

**Q.** For N#Cc1ccc(NC(=O)CSc2ccc(-c3ccc(Br)cc3)nn2)cc1, which growth is on record?
**A.** 62.5%

**Q.** How did the growth turn out when COc1cc2oc(-c3cccc(C(=O)Nc4ccc(Cl)cc4)c3)cc(=O)c2c(OCCNC(=O)CNC(=O)OC(C)(C)C)c1OC was run?
**A.** 67.4%

**Q.** CCCCOc1ccc(Nc2nc3ccccc3nc2Nc2ccc(OCCCC)cc2)cc1 was tested. Which growth did it give?
**A.** 73.8%

**Q.** For COc1cc(NC(=O)CSc2nnc(-c3ccc4nc(-c5ccc(Cl)cc5)[nH]c4c3)o2)cc(OC)c1OC, which growth is on record?
**A.** 58.3%

**Q.** Which growth does the source give for O=C(NO)c1ccc(CNC(=O)[C@H]2Cc3c([nH]c4ccccc34)[C@H](c3ccc(Cl)cc3)N2)cc1 here?
**A.** -33.5% (active)

**Q.** Which growth does the source give for O=C(Cc1ccc2c(c1)CN(C1CCC(=O)NC1=O)C2=O)NCc1cccc2ccccc12 (configuration not stated) here?
**A.** -69.2% (active)

**Q.** O=C(NCCCCCCCCCC[P+](c1ccccc1)(c1ccccc1)c1ccccc1)c1ccc(-n2nc(-c3ccccc3O)nc2-c2ccccc2O)cc1 was tested. Which growth did it give?
**A.** -87.7% (active)

**Q.** With COc1ccc2[nH]c(=O)c(CSc3ccc(Nc4nccc(-c5ccc(Cl)cc5)n4)cc3)cc2c1 as the compound, how does the growth read?
**A.** 97.9%

**Q.** For CCOC(=O)C1=C(N)N(c2ccccc2)C2=C(C(=O)CC(C)(C)C2)C1c1ccccc1OC (configuration not stated), which growth is on record?
**A.** 88.7%

**Q.** How did the growth turn out when COc1cc(C2CC(c3ccc(C)cc3)=Nc3c(N)nc(N)nc3N2)ccc1Oc1nc(Nc2ccc(F)cc2)nc(N(C)C)n1 (configuration not stated) was run?
**A.** 15.6%

From PubChem BioAssay (NCI)
